Assay [1] can be described thus: Primary fluorescence-based thiol-reactive (MSTI) qHTS assay for identification of artifact compounds. (AID 1845221).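 For activity change, negative = thiol reactive: series mostly up to about 54 µM; thiol-reactive compounds lower the probe fluorescence signal.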 Note: nearly all actives have a fitted effect of over 65% in size. Note: potency is the fitted concentration of half-maximal effect. In short, it runs like this: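 Probe: MSTI 4 uM, PBS pH 7.4, 2% DMSO. Incubation 1 h, RT, light-protected. Readout fluorescence 525/598 nm.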
(In general: In qHTS, concentration-response curves come from the screen itself.)

Assay [2] relates to Nanoluciferase (engineered Oplophorus gracilirostris luciferase). Description: Primary Nanoluciferase (NLuc) qHTS assay for identification of artifact compounds. (AID 1845222).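 Note: NLuc secreted into diluted conditioned medium of S16 cells; series mostly up to about 54 µM; 0% = DMSO and -100% = no enzyme.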 Summed up:
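NLuc from S16 cell medium (1:55) plus test compounds, 15 min, room temperature. Luminescence after Nano-Glo (1:100) addition, 5 min.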

Assay [3] is described as follows: Primary redox qHTS assay for identification of artifact compounds. (AID 1845223).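 Note: 0% = DMSO and 100% = reference compound.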 In short, it runs like this:
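Amplex Red (25 uM) and HRP (250 mU/mL) in HBSS, with compounds for 15 min, then 250 uM DTT for 30 min, room temperature, dark. Fluorescence 525/598 nm read; normalized to DMSO and 10 uM DA3003; Hill fit.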

Values without a mark were called inactive. Inconclusive results are not listed. Calls of active or inactive are those of the source. Calls come from the whole dose curve; as a rule, active = well fitted curve in the direction sought with a large enough effect; inconclusive = small, poorly fitted or top-dose-only effect, or another doubt; inactive = no such curve, though single readings can be large; an effect the other way counts as inactive or inconclusive.

`C=CC1(C)CC(O)C2(CCC3C(C)(C(=O)O)CCCC3(C)C2=O)C1` (configuration not stated): the Potency result in assay [1], in assay [2] and in assay [3] was “inactive” each time.
In the case of `O=C(O)c1n[nH]c2c1C[C@H]1C[C@@H]21`, the Potency result in assay [1], in assay [2] and in assay [3] was “inactive” each time.
On to `C[C@@H]1O[C@@H](O[C@H]2[C@H](O[C@H]3CC[C@@]4(C)C(CC[C@]5(C)C4CC=C4[C@@H]6CC(C)(C)CC[C@]6(C(=O)O)CC[C@]45C)[C@]3(C)CO)OC[C@H](O)[C@@H]2O)[C@H](O)[C@H](O[C@@H]2OC[C@@H](O)[C@H](O)[C@H]2O)[C@H]1O` (some centres not stated), for which the activity change, negative = thiol reactive in assay [1] is 366% [at 11.5 µM]. Besides, in assay [2], the activity, negative = inhibition was 0.957% [at 11.6 µM]. In addition, the redox activity (% of DA3003) in assay [3] was 0.416% [at 11.5 µM].
In the case of `CO[C@@H]1COCC[C@@H]1N[C@@H]1CC[C@@](C(=O)N2CCc3ncc(C(F)(F)F)cc3C2)(C(C)C)C1`, the Potency entry in assay [1], in assay [2] and in assay [3] was “inactive” each time.
With `C[C@@H]1O[C@@H](OC[C@H]2O[C@@H](OCC3CCC4CC3C4(C)C)[C@H](O)[C@@H](O)[C@@H]2O)[C@H](O)[C@H](O)[C@H]1O` (some centres not stated), the Potency in assay [1] was 11.6 µM (active). Moreover, the Potency entry in assay [2] and in assay [3] was “inactive” in each case.
As to `CC(C)(C)c1cc(CN2CCN(CC(O)c3ccc(Cl)cc3)CC2)cc(C(C)(C)C)c1O` (configuration not stated), the Potency entry in assay [1], in assay [2] and in assay [3] was “inactive” in each case.
Regarding `CC(C)(O)c1ccc2c(c1)C(O)CC1C(C)(C(=O)O)CCCC21C` (configuration not stated), the Potency result in assay [1], in assay [2] and in assay [3] was “inactive” each time.
Turning to `CC(c1c[nH]c2ccccc12)C(O)C(=O)O` (configuration not stated), the Potency in assay [1] is 10.6 µM (active). The Potency entry in assay [2] and in assay [3] was “inactive” each time.
With `CC1OC(OC2C(CO)OC(OCC3OC(OC(=O)C45CCC(C)(C)CC4C4=CCC6C7(C)CCC(OC8OC(C(=O)O)C(O)C(OC9OC(CO)C(O)C(O)C9O)C8O)C(C)(C)C7CCC6(C)C4(C)CC5)C(O)C(O)C3O)C(O)C2O)C(O)C(O)C1O` (configuration not stated), the activity change, negative = thiol reactive in assay [1] was 336% [at 11.5 µM]. In assay [2], the activity, negative = inhibition is 0% [at 11.6 µM]. Besides, the redox activity (% of DA3003) in assay [3] was 7.33% [at 11.5 µM].
Turning to `O=C(/C=C/c1ccc(O)cc1)OC[C@]12O[C@H]1[C@@H](O)[C@@H]1C=CO[C@@H](O[C@@H]3O[C@H](CO)[C@@H](O)[C@H](O)[C@H]3O)[C@@H]12`, the Potency result in assay [1], in assay [2] and in assay [3] was “inactive” in each case.
Consider `C[C@]1(OC(=O)/C=C/c2ccccc2)C[C@H](O)[C@]2(O)C=CO[C@@H](O[C@@H]3O[C@H](CO)[C@@H](O)[C@H](O)[C@H]3O)C12` (some centres not stated), for which the Potency entry in assay [1], in assay [2] and in assay [3] was “inactive” throughout.
Regarding `CC(C)=CCC[C@](C)(O[C@@H]1O[C@H](CO[C@@H]2OC[C@@H](O)[C@H](O)[C@H]2O)[C@@H](O)[C@H](O)[C@H]1O)[C@H]1CC[C@]2(C)[C@@H]1[C@H](O)C[C@@H]1[C@@]3(C)CC[C@H](O[C@@H]4O[C@H](CO)[C@@H](O)[C@H](O)[C@H]4O[C@@H]4O[C@H](CO)[C@@H](O)[C@H](O)[C@H]4O)C(C)(C)[C@@H]3CC[C@]12C`, the Potency entry in assay [1], in assay [2] and in assay [3] was “inactive” each time.
With `COc1ccccc1[C@@H]1C2=C(CC(C)(C)CC2=O)Nc2n[nH]c(C(F)(F)F)c21`, the Potency result in assay [1], in assay [2] and in assay [3] was “inactive” in each case.
Regarding `CCOC(=O)[C@H](CCc1ccccc1)CC1(C(=O)N[C@H]2CCc3ccccc3N(CC(=O)O)C2=O)CCCC1`, the Potency result in assay [1], in assay [2] and in assay [3] was “inactive” in each case.
Consider `Cc1c(N2C(=O)c3ccc(C(=O)O)cc3C2=O)c(=O)n(-c2ccccc2)n1C`, for which the Potency entry in assay [1], in assay [2] and in assay [3] was “inactive” each time.
In the case of `CCCCCCc1cccc(NC(=O)[C@H](N)CCP(=O)(O)O)c1`, in assay [1], the activity change, negative = thiol reactive was 1.56% [at 11.5 µM]. Moreover, the activity, negative = inhibition in assay [2] is 4.9% [at 11.6 µM]. Besides, in assay [3], the redox activity (% of DA3003) was -3.89% [at 11.5 µM].
In the same order, the values of `C/C=C(\C)C(=O)O[C@@H](C)[C@H]1CC[C@]2(O)C3CCC4C[C@@H](OC5CC(OC)C(OC6CC(OC)C(OC7CC(OC)C(OC8OC(C)C(OC9OC(CO)C(O)C(O)C9O)C(OC)C8O)C(C)O7)C(C)O6)C(C)O5)CC[C@]4(C)C3[C@H](O)[C@@H](O)[C@]12C` (some centres not stated) are 94.5% [at 11.5 µM], 0.355% [at 11.6 µM] and 14% [at 11.5 µM].
`COC(=O)c1ccc(O[C@@H]2O[C@H](CO)[C@@H](O)[C@H](O)[C@H]2O)c(OC)c1`: the Potency in assay [1] is 16.5 µM (active). In addition, the Potency result in assay [2] and in assay [3] was “inactive” throughout.
For `CC(C)N(C[C@H]1O[C@@H](n2cnc3c(N)ncnc32)[C@H](O)[C@@H]1O)C1CC(CCc2nc3ccc(C(C)(C)C)cc3[nH]2)C1` (some centres not stated), the Potency entry in assay [1], in assay [2] and in assay [3] was “inactive” in each case.

These data come from PubChem BioAssay (NCATS).
